Measurements published in PMC7819943, “Rice protein-binding microarrays: a tool to detect cis-acting elements near promoter regions in rice”.
Whole data set: some 68,000 sequences, median “fluorescence intensity (a.u.)” near 9,100, cut for the highest 2% near 16,000. Only a selection was taken, and the highest values are over-represented in it overall.

What follows are sequences tested against OsWRKY34 (Oryza sativa, UniProt Q0JBA9 1-250) (assay: protein-binding microarray (RPBM); PBS, 2% BSA, 51.3 ng/ul salmon testes DNA, 50 uM zinc acetate, 200 nM TF, 25 C, 1 h; high values mean tight binding). Conditions: protein: recombinant; tags: N-terminal polyhistidine and DsRed monomer fusion (pET32a); label: CyDye5-dUTP incorporated in the synthesized complementary strand; 3' TTTTT single-stranded linker to array surface; dsDNA, one strand shown.
OsWRKY34, sequence (Q0JBA9 entry or part of it): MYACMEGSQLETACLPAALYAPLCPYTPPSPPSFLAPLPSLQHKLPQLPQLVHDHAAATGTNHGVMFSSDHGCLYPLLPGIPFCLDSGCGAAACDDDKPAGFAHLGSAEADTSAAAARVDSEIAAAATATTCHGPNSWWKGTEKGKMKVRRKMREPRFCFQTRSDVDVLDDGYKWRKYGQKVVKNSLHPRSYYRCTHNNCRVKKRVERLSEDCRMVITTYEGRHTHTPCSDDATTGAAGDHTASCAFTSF
Outline: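 Ni–NTA purification followed expression in E. coli BL21-CodonPlus of transcription factors fused N-terminally to a polyhistidine tag and DsRed. At 200 nM in PBS with 2% BSA, salmon testes DNA and 50 µM zinc acetate, the protein was incubated for 1 h at 25 °C with a custom Agilent array that had been primer-extended with Cy5-dUTP and blocked with 2% BSA. After washing, the array was read on an Axon 4000B scanner. The binding signal is per-feature fluorescence intensity in arbitrary units.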
With “TTTGGGGTTTGAGAAGGTTGAGGAGGAGTTGGGAGGTTGACGGAGTCACCTAGTGCAG” the binding signal was 9580 fluorescence intensity (a.u.).
With “GTGTAGGAGTAGTTAGGGTTGTTGCTTGTTGGAGGGAAAACGGAGTCACCTAGTGCAG” the binding signal was 9460 fluorescence intensity (a.u.).
For “AGGGCGCCGTCGTTCGTCATGCTGCTTCCGCCGCATCCTGCGGAGTCACCTAGTGCAG”, the binding signal was 9240 fluorescence intensity (a.u.).
For “TCGGTGGGTGCCGGGCGGAGCGGTTTTTGAGGGAGGGGTCCGGAGTCACCTAGTGCAG”, the binding signal was 17600 fluorescence intensity (a.u.).
In the case of “ACCTCCTTTTCATACAGCCGGCGTGGCATTTGTGGGCCCACGGAGTCACCTAGTGCAG”, the binding signal is reported as 9220 fluorescence intensity (a.u.).
With “GATTGACTTGCCAAACATTTTACATGCGTTTATTGTACCACGGAGTCACCTAGTGCAG” the binding signal was 9920 fluorescence intensity (a.u.).
In the case of “CTCAGTATTGGGTTGGGTGGTGGTGGCGGCGGTGGCAGTGCGGAGTCACCTAGTGCAG”, the binding signal is reported as 13700 fluorescence intensity (a.u.).
“ACCTCTTATTTGACTTTTTCACTATTTTGAAATACGAAAACGGAGTCACCTAGTGCAG” was tested, and the binding signal was 9360 fluorescence intensity (a.u.).
With “GGAACGGCCAGCGGCGGCGGCGGGTAGGGTGGGGTGGGGCCGGAGTCACCTAGTGCAG” the binding signal was 21600 fluorescence intensity (a.u.).
For “TCCCTAAATATATGACGTTGTTGACTTTTTAAAACATTTTCGGAGTCACCTAGTGCAG”, the binding signal was 11200 fluorescence intensity (a.u.).
“TTTTTGACTTTGACTTTTAATAGTAAAAAAATCAATTATGCGGAGTCACCTAGTGCAG” was tested, and the binding signal was 9900 fluorescence intensity (a.u.).
For “CCAGGAGGGTGAGCTTGATGCAGGGGCGGGTGCGGGCGAGCGGAGTCACCTAGTGCAG”, the binding signal was 12500 fluorescence intensity (a.u.).
With “GGTTGGTGGTGGAGGTGGTCAAGGCGGTGGTTTTGGAGCCCGGAGTCACCTAGTGCAG” the binding signal was 16400 fluorescence intensity (a.u.).
For “GGAGGGTCTGTTTTCTTGTGTGCGAGCCTTGCTAGTTGCTCGGAGTCACCTAGTGCAG”, the binding signal was 16500 fluorescence intensity (a.u.).
In the case of “ATGATGCCGTTGACTTTTTGAACAACGTTTGACTATTCGTCGGAGTCACCTAGTGCAG”, the binding signal is reported as 32600 fluorescence intensity (a.u.).
With “CCCTCCGTTTCAAAATGTTTGATACCGTTGACTTTTTAGCCGGAGTCACCTAGTGCAG” the binding signal was 21200 fluorescence intensity (a.u.).
With “CTCCAACCTAACCCCTGCCTGCCTGCATCAACCATATATGCGGAGTCACCTAGTGCAG” the binding signal was 8720 fluorescence intensity (a.u.).
With “CTCCATCTCGCATCTTCTCTTTCTCTTTCTCTTTCTCTTTCGGAGTCACCTAGTGCAG” the binding signal was 13300 fluorescence intensity (a.u.).
“GCAACTGCACATGTGCTTATTTAGTTTCTGCATTGGTCAACGGAGTCACCTAGTGCAG” was tested, and the binding signal was 12200 fluorescence intensity (a.u.).
With “TGTTTGACACCGTTGACTTTTTAGCACATGTTTGACCGTTCGGAGTCACCTAGTGCAG” the binding signal was 38000 fluorescence intensity (a.u.).
In the case of “ATGCCATTTTTCCCGTTTGTTGCAATTGCAAAACATTTTTCGGAGTCACCTAGTGCAG”, the binding signal is reported as 8580 fluorescence intensity (a.u.).
With “AGACATTTTTCTTTCTCGTGGATATTTACGCCTTTCTTGACGGAGTCACCTAGTGCAG” the binding signal was 8790 fluorescence intensity (a.u.).
“TTTCTTTTTTTTGCCTACCTTTACTTTACACCAAAAACTGCGGAGTCACCTAGTGCAG” was tested, and the binding signal was 8630 fluorescence intensity (a.u.).
With “CTCCATTTAACAGATGACGTCGTTGACTTTTTCTTACATGCGGAGTCACCTAGTGCAG” the binding signal was 26900 fluorescence intensity (a.u.).
“TTAATTACTTCCTTTTCTTTTCTTTTCTTTTCCTTTTTTTCGGAGTCACCTAGTGCAG” was tested, and the binding signal was 8110 fluorescence intensity (a.u.).
With “CTTTTGGTCTTCCCTTTCTTTTCTTCTTCTTCTTCTTCTTCGGAGTCACCTAGTGCAG” the binding signal was 10400 fluorescence intensity (a.u.).
“TTTCTACACCCTGTAGATCCTTGGACCCACATGCAGACCACGGAGTCACCTAGTGCAG” was tested, and the binding signal was 8730 fluorescence intensity (a.u.).
“ACGTATTTGTGAGGGGATTTGGTACCATTACATCTGTTTTCGGAGTCACCTAGTGCAG” was tested, and the binding signal was 8192 fluorescence intensity (a.u.).
For “AACGATTTCTTCAGCATTTTCCATCCCCGCGGCTTCTTCTCGGAGTCACCTAGTGCAG”, the binding signal was 8230 fluorescence intensity (a.u.).
In the case of “GACAACGGTCAAATATGTGCTAAAAAGTCAACGGTATCAACGGAGTCACCTAGTGCAG”, the binding signal is reported as 11600 fluorescence intensity (a.u.).
“CTTGGATTCTGAGGTGGGCTTGAACTTGATATGAATTAGGCGGAGTCACCTAGTGCAG” was tested, and the binding signal was 8100 fluorescence intensity (a.u.).
In the case of “CTCGTTTGATCTCTCAGTTGGGAGCATTATTTCTGCGCATCGGAGTCACCTAGTGCAG”, the binding signal is reported as 10800 fluorescence intensity (a.u.).
With “GTGGTGGCGGTGGAGGTGGAGGTGGAGGCGCCGTGGTGCGCGGAGTCACCTAGTGCAG” the binding signal was 12600 fluorescence intensity (a.u.).
In the case of “GGAGGATGCGGGTGGTGGTGGAGGAGGAGGAGGCCGAGGTCGGAGTCACCTAGTGCAG”, the binding signal is reported as 12400 fluorescence intensity (a.u.).
In the case of “CTCCTCTCTCTCTCAGCTCACCACACCTCGAGTCGCCGCCCGGAGTCACCTAGTGCAG”, the binding signal is reported as 8180 fluorescence intensity (a.u.).
With “TTCTTTCCGTTGTGCTTGCTGCTTTTCTCTACTACCTTTTCGGAGTCACCTAGTGCAG” the binding signal was 9900 fluorescence intensity (a.u.).
In the case of “CTCTTTTTTTTTCTTCCACTACGCTCCAAAACTTCTCTCCCGGAGTCACCTAGTGCAG”, the binding signal is reported as 8790 fluorescence intensity (a.u.).
For “TTGATGGGTTTTGGGTTTTTGTGCTGCTCCTTTTTCGTAACGGAGTCACCTAGTGCAG”, the binding signal was 19800 fluorescence intensity (a.u.).
With “TTATCAAAAGTACTTTTTAAGTATGACTTCTCCGTTTTTACGGAGTCACCTAGTGCAG” the binding signal was 8280 fluorescence intensity (a.u.).
In the case of “TGTGCCTCCGGATTTGACCTTTCCTCGAACCTTCTTCTTCCGGAGTCACCTAGTGCAG”, the binding signal is reported as 13300 fluorescence intensity (a.u.).
For “GTTCTTCGTTAATACGGTGCTTTCATTATTTTGTTTTCCCCGGAGTCACCTAGTGCAG”, the binding signal was 16600 fluorescence intensity (a.u.).
“GTGGCGGCGGGTGGGGCCCATCTCATGGCTGCTGCCTCTGCGGAGTCACCTAGTGCAG” was tested, and the binding signal was 10800 fluorescence intensity (a.u.).
